Results as given in PubChem BioAssay (NCI).
This is part of a sample that, as a whole, favours compounds with a hit. Of some 83,000 tested, about 20% had one in any assay.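 The test compound was applied at a single concentration to cells in 96-well plates for 48 hours, and percent growth was recorded.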 A number with no mark means an inactive call. Calls of active or inactive are those of the source. Rule for the calls: active = growth percent below 10; inactive = the rest.

System: SR leukemia
Assay: NCI-60 one-dose screen, 48 h (100 = growth as untreated, 0 = no growth, -100 = all killed)
Settings: 10 µM unless noted

**Q.** CC1=C(C(=O)Nc2ccccc2)C(c2cccc3ccccc23)n2c(nc3ccccc32)N1 (configuration not stated) was tested. Which growth did it give?
**A.** Its growth is 72.4%.

**Q.** Which growth does the source give for COc1ccc(NC(=O)CSc2nnc(-c3ccc(-c4nc5ccccc5[nH]4)cc3)o2)cc1 here?
**A.** Its growth is 35.3%.

**Q.** Which growth does the source give for COc1cc2cc(C(=O)N3C[C@@H](CCl)c4c3cc(OC(=O)N(C)CCSSCCN3CCOCC3)c3ccccc43)[nH]c2c(OC)c1OC here?
**A.** Its growth is -23.5% (active).

**Q.** Which growth does the source give for CC(=O)C[n+]1cccc2c3ccccc3ccc21 here?
**A.** Its growth is 66.3%.

**Q.** For CC[C@]12C=CCN3CC[C@]4(C(=C(C(=O)OC)C1)Nc1cc(OC)c([C@@H]5[C@H]6O[C@H]6[C@@]6(CC)CC(C(=O)OC)=C7Nc8cc(O)ccc8[C@@]78CCN5[C@@H]68)cc14)[C@@H]32, which growth is on record?
**A.** The growth was -30.7% (active).

**Q.** Which growth does the source give for Cc1ccccc1Nc1nnc(-c2c[nH]c3ccccc23)o1 here?
**A.** The growth was 15.5%.

**Q.** For COc1cncc(-c2ccc3ncnc(N4CCc5ccc(Cl)cc54)c3c2)c1, which growth is on record?
**A.** Its growth is 3.37% (active).

**Q.** Clc1ccc2c(NCCNC34CC5CC(CC(C5)C3)C4)ccnc2c1 was tested. Which growth did it give?
**A.** The growth was -35.2% (active).

**Q.** How did the growth turn out when Cn1cc(-c2cc(N)n3nc(-c4c[nH]c5ccccc45)cc3n2)c2cc(Br)ccc21 was run?
**A.** The growth was 13.6%.

**Q.** For Cc1nn(-c2ccccc2)c2nc(C)n(CC(=O)N/N=C/c3cccc([N+](=O)[O-])c3)c(=O)c12, which growth is on record?
**A.** The growth was 85.8%.

**Q.** Which growth does the source give for Cc1ccc(S(=O)(=O)Nc2ccc(-c3ccc4c(c3)NC(=O)/C4=C\c3ccc[nH]3)cc2)cc1 here?
**A.** The growth was -3.97% (active).

**Q.** Which growth does the source give for O=C1c2cccc3c(N4CCN(c5ccccc5)CC4)ccc(c23)C(=O)N1c1cccc(-c2nn(-c3ccccc3)cc2-c2nc3ccccc3s2)c1 here?
**A.** Its growth is 90.9%.

**Q.** COc1ccc(-c2cc(-c3cc(C(C)C)c(O)cc3C)nn2-c2ccc(S(N)(=O)=O)cc2)cc1 was tested. Which growth did it give?
**A.** Its growth is 5.77% (active).

**Q.** For Clc1ccc(-c2nc3c4c(-c5ccccc5)c(-c5ccccc5)n(Cc5ccccc5)c4ncn3n2)cc1, which growth is on record?
**A.** Its growth is 5.49% (active).

**Q.** How did the growth turn out when Cc1ccc(-c2cc(C(=O)N=Nc3c(O)[nH]c4ccc(F)cc34)c3ccccc3n2)cc1 was run?
**A.** Its growth is 56.8%.

**Q.** For COc1ccc(/C=C/c2nc3ccccc3n3c(-c4cccc([N+](=O)[O-])c4)nnc23)cc1, which growth is on record?
**A.** The growth was -33.3% (active).

**Q.** For O=C(c1ccc(O)cc1)C1[C@H](c2ccc(Cl)cc2)[C@@H](c2ccccc2)NC12C(=O)Nc1ccccc12 (some centres not stated), which growth is on record?
**A.** Its growth is -47.2% (active).

**Q.** How did the growth turn out when N#C/C(=C1/C(=O)Nc2ccccc21)c1nnc(NC(=O)c2ccc(-n3c(=O)[nH]c4ccccc4c3=O)cc2)s1 was run?
**A.** The growth was 17%.

**Q.** How did the growth turn out when CN(C(=O)CN1C(=O)/C(=C/c2ccco2)SC1=S)C1CCS(=O)(=O)C1 (configuration not stated) was run?
**A.** Its growth is 84.8%.

**Q.** COc1c2c(cc3c1C(CCc1ccccc1)N(C)CC3)OCO2 (configuration not stated) was tested. Which growth did it give?
**A.** Its growth is -9.93% (active).

**Q.** How did the growth turn out when COc1cc(C2CC(c3ccc(F)cc3)=Nc3c(N)nc(N)nc3N2)ccc1Oc1nc(Nc2ccc(F)cc2)nc(N(C)C)n1 (configuration not stated) was run?
**A.** The growth was -21.5% (active).

**Q.** Which growth does the source give for CC(C)C[C@H](NC(=O)CNC(=O)C[C@H]1O[C@@H]2OC3(C)CC[C@H]4[C@H](C)CC[C@@H]([C@H]1C)[C@@]24O3)B(O)O here?
**A.** Its growth is 9.06% (active).

**Q.** Cc1[nH]nc2ccc3nc(-c4cnn(CCO)c4)c4c(c3c12)CCCC4 was tested. Which growth did it give?
**A.** The growth was 13.8%.

**Q.** With CCCN(CCC)S(=O)(=O)c1ccc(C(=O)O)cc1.CCCN(CCC)S(=O)(=O)c1ccc(C(=O)O)cc1.[Cl][Pt+2][Cl].[NH2-].[NH2-] as the molecule, how does the growth read?
**A.** The growth was 3.39% (active).

**Q.** With COc1ccc(N=Nc2c(N)nn3c(-c4ccc5c(c4)C=S=C5)ccnc23)cc1 as the molecule, how does the growth read?
**A.** Its growth is 33.9%.

**Q.** How did the growth turn out when O=C(NNC(=O)c1ccc(OCc2nc3ccc(Cl)cc3[nH]2)cc1)Nc1ccc(Cl)c(Cl)c1 was run?
**A.** The growth was 69.3%.

**Q.** Cc1nc(Nc2ccccn2)sc1C1=NNC(c2ccccc2F)C1 (configuration not stated) was tested. Which growth did it give?
**A.** Its growth is 12.4%.

**Q.** COc1ccc(-c2nc3ccccc3n2CC(=O)N=Nc2c(O)[nH]c3ccc(Br)cc23)cc1 was tested. Which growth did it give?
**A.** The growth was 7.92% (active).

**Q.** CC[C@]12C=CCN3CC[C@@]4(c5ccc(OC)cc5N(C)[C@H]4[C@@](O)(C(=O)OC)[C@@H]1OC(=O)CCC[P+](c1ccc(OC)cc1)(c1ccc(OC)cc1)c1ccc(OC)cc1)[C@@H]32 was tested. Which growth did it give?
**A.** Its growth is 15%.

**Q.** For COc1ccc(-c2cc(C(=O)N=Nc3c(O)[nH]c4ccc(Cl)cc34)c3ccccc3n2)cc1OC, which growth is on record?
**A.** The growth was 103%.

**Q.** With Fc1ccc(Nc2nnc(-c3c[nH]c4ccccc34)o2)cc1 as the molecule, how does the growth read?
**A.** Its growth is 70.4%.

**Q.** O=C(NN1C(=O)/C(=C/C=C/c2ccc([N+](=O)[O-])o2)SC1=S)c1ccc(O)cc1 was tested. Which growth did it give?
**A.** Its growth is -7.52% (active).

**Q.** Which growth does the source give for Cc1cccc(-c2ccccc2Oc2ccc3nnc(Cl)n3n2)c1 here?
**A.** Its growth is 86.9%.

**Q.** C[C@H](NC(=O)c1ccc2c(-c3ccc(C(F)(F)F)cc3)cccc2c1)c1ccccn1 was tested. Which growth did it give?
**A.** The growth was 33.3%.

**Q.** For Cc1ccc(C(=O)Nc2cc(-c3ccccc3)cc(C(F)(F)F)c2)cc1C#Cc1cnc2cccnn12, which growth is on record?
**A.** The growth was 44.8%.

**Q.** With O=[N+]([O-])c1cccc(-c2nnc3c(/C=C/c4ccc(F)cc4)nc4ccccc4n23)c1 as the molecule, how does the growth read?
**A.** Its growth is 85.2%.

**Q.** Which growth does the source give for O=C1Nc2cc(-c3ccc(NS(=O)(=O)c4ccc(C(F)(F)F)cc4)cc3)ccc2/C1=C/c1ccc[nH]1 here?
**A.** The growth was 4.6% (active).
